Here are results for 40 molecules from PubChem BioAssay (Tox21).

Values joined by “and” are separate entries in the source; they are usually repeats but may differ in a detail not shown here. Identical values can stand only once. Inconclusive results are not listed. A call without a number means that no potency is given here. Where a structure was tested more than once in an assay, its records may differ in their call. Active and inactive are the calls of the source. The call rests on the fitted dose curve; in most records, active means well fitted cell-killing curve with a large enough effect in the repeat runs; inconclusive means weak or mixed curves, or effect the other way; inactive means flat fitted curve, though single readings scatter.
Potency means the concentration at half of the fitted maximal effect.

This experiment can be described thus: Human pregnane X receptor (PXR) small molecule agonists, qHTS cell viability counter screen (AID 1346977). Further: nearly all actives have a fitted effect of over 50% in size. Particulars: PXR-Luc HepG2 viability, CellTiter-Fluor, 24 h; series mostly up to 92.4 µM. An excerpt:
U.S. Tox21 Program National Center for Advancing Translational Sciences [NCATS] NIH Chemical Genomics Center [NCGC] U.S. Environmental Protection Agency [EPA] National Institutes of Environmental Health Sciences [NIEHS] National Toxicology Program [NTP] U.S. Food and Drug Administration [FDA] Tox21 Assay Overview: The human pregnane X receptor (hPXR) regulates the expression of several drug metabolizing enzymes and induction of these proteins is a major mechanism for developing drug resistance in cancer. One such key enzyme catalyzing the drug metabolism is cytochrome P450 3A4 (CYP3A4). Changes in CYP3A4 expression affect drug metabolism, thereby reducing the therapeutic efficacy and altering toxicological response to a drug and which finally causes adverse drug interaction. To screen Tox21 libraries for compounds that activate hPXR-mediated CYP3A4 gene expression, PXR-Luc HepG2 cells were used. Also cytotoxicity of the compounds was tested in parallel by measuring the cell viability using CellTiter-Fluor assay system in the same wells.
Tox21 Assay Protocol Summary: PXR-Luc HepG2 cells were dispensed at 2,000 per well in 5uL of assay medium containing 5% charcoal-stripped FBS into white solid bottom 1536-well plates (Corning Life Sciences, Corning, NY) using a Multidrop Combi (Thermo Scientific, Waltham, MA) dispenser. The assay plates were incubated at 37 C and 5% CO2 for 5hr, and then 23nL of compounds dissolved in DMSO and positive control were transferred using a Pintool station (Wako, San Diego, CA). The assay plates were incubated at 37C and 5% CO2 for 24hr. For cytotoxicity read, after 23hr incubation at 37C, 1uL CellTiter-Fluor reagent (Promega Corporation, Madison, WI) was added to each well of the assay plates using Flying Reagent Dispenser (FRD, Aurora Discovery, San Diego, CA). After 1hr incubation at 37C and 5% CO2, the fluorescence signal was quantified using a ViewLux plate reader (PerkinElmer, Shelton, CT).
In general terms: qHTS replaces the single test concentration by a dilution series.
For `CC(C)CC(C)O` (stereo not given), the Potency result is “inactive”.
On to `O=[N+]([O-])c1ccc2nc[nH]c2c1`, for which the Potency entry was “inactive”.
With `CC(=O)CC(C)(C)O`, the Potency result is “inactive”.
Turning to `CCCCCCCCCCCC(=O)OC`, the Potency entry is “inactive”.
On to `N#Cc1ccccc1`, for which the Potency result is “inactive”.
For the molecule `COc1ccccc1OCC(O)CO` (stereo not given), the Potency entry was “inactive”.
Regarding `c1ccc(Oc2ccccc2)cc1`, the Potency result is “inactive”.
On to `COC(=O)CCCC(=O)OC`, for which the Potency result was “inactive”.
For `O=C(OCC1CCC2OC2C1)C1CCC2OC2C1` (stereo not given), the Potency entry was “inactive”.
Take `CCCCCCCCCCCCCCCC(=O)OC(C)C`: the Potency result is “inactive”.
As to `C=CCCCCCCCCC(=O)O`, the Potency entry is “inactive”.
Take `CC(=O)OCCOC(C)=O`: the Potency result is “inactive”.
Turning to `Cc1ccc(S(=O)(=O)N=C=O)cc1`, the Potency was 28.2 µM (active) and inactive.
Consider `Brc1ccc(Br)c(Br)c1`, for which the Potency entry is “inactive”.
Regarding `CC(CCl)OP(=O)(OC(C)CCl)OC(C)CCl` (stereo not given), the Potency result is “inactive”.
In the case of `CNC(=O)Oc1ccc2c(c1)[C@]1(C)CCN(C)[C@@H]1N2C`, the Potency result is “inactive”.
Turning to `CC(C)CCCCCCCOC(=O)CCCCC(=O)OCCCCCCCC(C)C`, the Potency result was “inactive”.
Turning to `COc1ccc([N+](=O)[O-])cc1N`, the Potency entry was “inactive”.
On to `CCNc1cccc(C)c1`, for which the Potency result is “inactive”.
Consider `CC(C)OC(=O)COc1ccc(Cl)cc1Cl`, for which the Potency result was “inactive”.
`O=S(=O)(O)c1ccc(N=Nc2c(O)ccc3cc(S(=O)(=O)O)ccc23)cc1`: the Potency was 39.8 µM (active) and 30.6 µM (active).
With `COc1ccc(C)cc1N`, the Potency entry is “inactive”.
In the case of `Cc1ccc(C(C)C)c(O)c1`, the Potency entry is “inactive”.
For `CC1(C)NC(=O)NC1=O`, the Potency entry is “inactive”.
As to `CC(=O)c1ccc(O)cc1`, the Potency result was “inactive”.
Turning to `COCCOC(=O)c1ccccc1C(=O)OCCOC`, the Potency entry is “inactive”.
Regarding `C=C(C)[C@H]1CC=C(C)C(=O)C1`, the Potency entry is “inactive”.
As for `CCO[Si](CCC#N)(OCC)OCC`, the Potency entry is “inactive”.
Turning to `NCCCCCCN`, the Potency entry was “inactive”.
The value for `CCCCCCCCCCN` was “inactive”; that for `COC(=O)c1cccnc1` was “inactive”.
Turning to `CC(C)(Oc1ccc(CCNC(=O)c2ccc(Cl)cc2)cc1)C(=O)O`, the Potency entry is “inactive”.
In the case of `CC(C)=CCl`, the Potency result is “inactive”.
The value for `NC(=S)NNC(N)=S` was “inactive”; that for `C[C@]12CC[C@@H]3c4ccc(O)cc4CC[C@H]3[C@@H]1C[C@@H](O)[C@@H]2O` was “inactive”.
On to `CC(=O)OCc1ccccc1`, for which the Potency result is “inactive”.
With `C[C@]12CCC(=O)C=C1CC[C@@H]1[C@@H]2[C@@H](O)C[C@@]2(C)[C@H]1CC[C@]2(O)C(=O)CO`, the Potency entry is “inactive”.
Regarding `CC(CCO)CC(C)(C)C` (stereo not given), the Potency entry is “inactive”.
`CN(C)CCOC(=O)COc1ccc(Cl)cc1`: the Potency result was “inactive”.
Consider `CN(C)c1ccc(O)c2c1C[C@H]1C[C@H]3[C@H](N(C)C)C(=O)C(C(N)=O)=C(O)[C@@]3(O)C(=O)C1=C2O`, for which the Potency result was “inactive”.
